PubChem BioAssay AID618 (Sanford-Burnham Center for Chemical Genomics, 2007)
About 540 (0.62%) of roughly 87,000 compounds were called active. The rule behind the calls is not given here. Many of the other results were omitted from the sample, so actives are more common in it than they were. Measured potencies and affinities stand elsewhere.

Experiment: MT1-MMP gene expression reporter suppression – cell-based, luciferase reporter, luminescence (AID 618);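 note: actives suppress MT1-MMP promoter-driven transcription so potencies describe inhibitors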
Settings: MT1-MMP promoter luciferase reporter cells

Row | Compound | outcome
1 | COCCNC(=O)C(c1cccs1)N(CCc1ccccc1)C(=O)Cn1nnc2ccccc21 (configuration not stated) | inactive
2 | CCOC(=O)c1[nH]c(C)c(C(=O)N2CCc3ccccc32)c1C | active
3 | COc1ccc(S(=O)(=O)N[C@@H](Cc2ccccc2)C(=O)N2CC[C@@]3(O)CCCC[C@H]3C2)cc1 | inactive
4 | CCc1ccc(-c2cn3nc(C)c(C)nc3n2)cc1 | active
5 | CSCC[C@H](NC(=O)CCn1nnc2ccccc2c1=O)C(=O)O | inactive
6 | COCCNC(=O)C(c1cccs1)N(Cc1cccs1)C(=O)Cn1nnc2ccccc21 (configuration not stated) | inactive
7 | COCCOC(=O)c1[nH]c2c(c1C)C(=O)CC(c1ccco1)C2 (configuration not stated) | active
8 | Cc1ccc(-c2csc3ncnc(NCCN4CCOCC4)c23)cc1 | inactive
9 | COc1ccc(C)cc1S(=O)(=O)N1CCC(C(=O)NCCC2=CCCCC2)CC1 | inactive
10 | CNc1nc(-c2ccccn2)nnc1-c1ccccc1 | inactive
11 | Cc1csc2ncc(C(=O)Nc3ccc(C(F)(F)F)cc3)c(=O)n12 | inactive
12 | CCOC(=O)c1[nH]c2c(c1C)C(=O)CC(c1ccc(F)cc1)C2 (configuration not stated) | active
13 | Cc1cc(NC(=O)c2ccccc2F)n(-c2nc3ccccc3[nH]2)n1 | inactive
14 | COc1ccc(S(=O)(=O)n2nc(OC(=O)C3CCCCC3)cc2N)cc1 | inactive
15 | CCOc1ccc(Br)cc1S(=O)(=O)Nc1ccccc1N1CCOCC1 | inactive
16 | c1ccc(-c2ccc(-c3nc(-c4cccnc4)no3)cc2)cc1 | inactive
17 | CCCCN(C)C(=O)c1oc2ccc(S(=O)(=O)N3CCCCCC3)cc2c1C | inactive
18 | Cc1cc(N2CC34C=CC(O3)C(C(=O)O)C4C2=O)no1 (configuration not stated) | inactive
19 | Cc1cn(Cc2ccccc2)c(=O)[nH]c1=O | inactive
20 | Cc1cc(OC(=O)c2ccco2)c2c(C)cc(=O)oc2c1 | inactive
21 | Cc1cc(C)n(-c2ccc3cccc(NS(C)(=O)=O)c3n2)n1 | inactive
22 | Cc1nc2sc(C(c3cccs3)N3CCN(c4cccc(Cl)c4)CC3)c(O)n2n1 (configuration not stated) | inactive
23 | CC(CN1CCOCC1)C(=O)c1ccccc1 (configuration not stated) | inactive
24 | Cc1ccc(S(=O)(=O)N2CCN(C(=O)N3CCOCC3)C2c2ccc(N(C)C)cc2)cc1 (configuration not stated) | inactive
25 | Cc1cc(/C=c2/sc3nc4ccccc4n3c2=O)c(C)n1-c1ccccn1 | active

Row | Compound | outcome
26 | C=CCOC(=O)C1=C(C)NC(=O)NC1c1cn(-c2ccccc2)nc1-c1cccs1 (configuration not stated) | inactive
27 | Cc1ccc2nc(/C(C#N)=C\c3ccc(N4CCOCC4)o3)[nH]c2c1 | inactive
28 | Cn1c(SCc2cnc(-c3ccccc3)s2)nnc1C1COc2ccccc2O1 (configuration not stated) | inactive
29 | c1ccc2c(-c3nc(-c4ccncc4)no3)cccc2c1 | inactive
30 | O=S(=O)(c1cccc(-c2nc3n(n2)Cc2ccccc2-3)c1)N1CCCC1 | inactive
31 | Cc1cc(OCC(=O)N2CCc3ccccc3C2)c2c(-c3ccccc3)cc(=O)oc2c1 | inactive
32 | N#C/C(=C/c1ccc(N2CCOCC2)o1)c1nc2ccccc2[nH]1 | inactive
33 | CC(=O)c1ccc(-c2nc3ccccc3n2C)o1 | inactive
34 | COC(=O)c1ccccc1NC(=O)C1CC=CCC1C(=O)O (configuration not stated) | inactive
35 | O=C(NCc1ccco1)C(c1ccccc1)N(C(=O)Cc1cccs1)c1ccccc1 (configuration not stated) | inactive
36 | Cc1nc2ccc(N)cc2s1 | inactive
37 | Cc1ccc(-c2nnc(-c3ccc(Br)cc3)o2)o1 | inactive
38 | COc1ccc(OC)c2sc(NC(=O)c3ccc(Br)s3)nc12 | inactive
39 | O=C(O)Cc1ccc(NC(=O)c2ccc(NC(=O)c3ccco3)cc2)cc1 | inactive
40 | O=C(Cc1ccc(F)cc1)NCCc1ccccc1 | inactive
41 | CCOC(=O)CSC1=C(C#N)C(c2ccc(Cl)cc2)CC(=O)N1 (configuration not stated) | inactive
42 | OCCNc1nc(Nc2ccccc2)nc2ccccc12 | inactive
43 | O=C(Nc1ccccc1C(=O)OCn1nnc2ccccc2c1=O)c1ccco1 | inactive
44 | O=C(CSc1nnc(CNC(=O)c2cccs2)o1)NCCc1ccccc1 | inactive
45 | O=C(c1cn(-c2ccccc2)nc1-c1ccncc1)N1CCCCC1 | inactive
46 | Nc1nonc1C(=Nc1ccccc1)NO | inactive
47 | Cc1ccc2c(c1)c1c3n2CCCNC3CCC1 (configuration not stated) | inactive
48 | O=C(NC1CCN(Cc2ccccc2)CC1)C1CCN(S(=O)(=O)c2cccc3cccnc23)CC1 | inactive
49 | Cc1ccc(C)c(C(=O)CN2C(=O)c3ccccc3S2(=O)=O)c1 | inactive
50 | O=C(Nc1ccccc1)c1ccc2c(c1)OCCO2 | inactive

Row | Compound | outcome
51 | COc1ccc(N=C2NN=C(c3ccc4c(c3)OCCO4)CS2)cc1 | inactive
52 | O=C(NCc1ccc(F)cc1)C1CCC(=O)N1CCc1ccccc1 (configuration not stated) | inactive
53 | CCOC(=O)c1c(C)c(C(=O)NC2CCCCC2)c(C)n1CC | inactive
54 | CCSC1=C(C#N)C(c2ccccc2C)CC(=O)N1 (configuration not stated) | inactive
55 | CCSc1nnc(NC(=O)CSc2nccn2-c2cccc(C)c2C)s1 | inactive
56 | CCC(=O)N1CCNC(=O)C1CC(=O)Nc1ccc(C)c(Cl)c1 (configuration not stated) | inactive
57 | COC(=O)[C@@H]1C[C@@]2(O)[C@H](O)[C@H](O)[C@H](O)C[C@H]2N1Cc1c(F)cccc1Cl | inactive
58 | COc1ccc(C(=O)NCCC2=CCCCC2)cc1OC | inactive
59 | c1ccc(Cn2c(-c3cncs3)nc3ccccc32)cc1 | inactive
60 | CC(=O)N1c2ccccc2N(Cc2ccc(C)cc2C)C(=O)C1(C)C | active
61 | O=c1cc(N2CCOCC2)[nH]c(=O)n1-c1ccc(Cl)cc1 | inactive
62 | c1ccc(C2=Nn3c(nnc3-c3ccncc3)SC2)cc1 | inactive
63 | Cc1cc(C(=O)CN2C(=O)c3ccccc3C2=O)c(C)n1Cc1cccs1 | inactive
64 | O=C(NNC(=O)c1ccc(SCC2CCCO2)c([N+](=O)[O-])c1)c1ccc(F)cc1 (configuration not stated) | inactive
65 | NC(=O)c1cnn2c(C(F)(F)F)cc(-c3ccc(F)cc3)nc12 | inactive
66 | Cc1cccc(NCc2ccccc2O)n1 | inactive
67 | c1ccc(OCCn2c(-c3ccco3)nc3ccccc32)cc1 | inactive
68 | COC(=O)c1ccc(-c2nc3ccccc3o2)cc1 | inactive
69 | Nc1nonc1C(=O)NCCNCc1cc(Br)ccc1OCc1ccc(F)cc1 | inactive
70 | Cc1ccc(C(C)C)c(OCCN)c1 | inactive
71 | CC(C)(C)c1ccc(OCc2nc(-c3ccccn3)no2)c(Br)c1 | inactive
72 | CCC(C)n1c(SC(C)C#N)nc2ccccc2c1=O (configuration not stated) | inactive
73 | CN(C)c1ccc(NC(=O)CN2CCN(CC(=O)Nc3ccc(F)cc3)CC2)cc1 | inactive
74 | COCC(C)n1c(C)cc(C(=O)COC(=O)c2n[nH]c3ccccc23)c1C (configuration not stated) | inactive
75 | O=c1cc(CO)oc(CN2CCN(c3ccccc3F)CC2)c1O | inactive

Row | Compound | outcome
76 | CC(=O)Nc1sc2c(c1C(N)=O)CCC2 | inactive
77 | C=CCn1c(C)cc(C(=O)CSc2n[nH]c(N)n2)c1C | inactive
78 | C=CCc1cccc(/C=N/n2c(C)nnc2C)c1O | inactive
79 | c1ccc(Nc2ccccc2Nc2ccccn2)nc1 | inactive
80 | CCCc1[nH]n(-c2nc3ccccc3s2)c(=O)c1C=NCC(C)C | inactive
81 | Cc1ccc(-n2c(SCC(=O)NCc3ccco3)nnc2-c2cccnc2)c(C)c1 | inactive
82 | O=c1[nH]c(=O)n([C@H]2C[C@H](O)[C@@H](CO)O2)cc1F | active
83 | CCOC(=O)c1ccc(N2C(=O)CC(N3CCC(C(N)=O)(N4CCCCC4)CC3)C2=O)cc1 (configuration not stated) | inactive
84 | CCn1c(COc2cccc(C)c2)nnc1SCC(=O)Nc1cccc(C(=O)OC)c1 | inactive
85 | CC1=CC(C)(C)N(S(=O)(=O)c2ccc(C)cc2)c2ccccc21 | active
86 | CCOc1ccccc1C1CC(=O)NC2=C1C(=O)CCC2 (configuration not stated) | inactive
87 | CNCc1ccc(OCc2ccccc2)c(OC)c1 | inactive
88 | CC(=O)c1cnc2cc(-c3ccc(Cl)cc3)nn2c1C | inactive
89 | CC(=O)n1nc(-c2ccccc2)nc1NCc1ccc(F)cc1 | inactive
90 | CC(C)COC(=O)CNc1n[nH]c(=S)[nH]c1=O | inactive
91 | CC1CCc2nc(NC(=O)Cc3cccs3)sc2C1 (configuration not stated) | inactive
92 | CCOc1ccc(Br)cc1/C(C)=N\NC1=NCCN1 | inactive
93 | c1ccc(COc2ccc(OCCn3cncn3)cc2)cc1 | inactive
94 | O=C1/C(=C\Nc2ccc(OC(F)(F)F)cc2)CCN1c1ncccn1 | inactive
95 | CNc1nnc(-c2ccncc2)s1 | inactive
96 | COc1ccc(-c2noc(-c3ccccc3-c3ccccc3)n2)cc1 | inactive
97 | c1c2c(cc3sc(N4CCOCC4)nc13)OCO2 | inactive
98 | CCc1ccc(-c2ccc(C(=O)O)cc2)nc1 | inactive
99 | Cn1c(=O)cc(SCC(=O)NCC2CCCO2)c2ccccc21 (configuration not stated) | inactive
100 | COc1cc(OC)cc(C(=O)Nn2c(C)nc3ccccc3c2=O)c1 | inactive

Row | Compound | outcome
101 | COC(=O)c1ccccc1NC(=O)CSc1nnc(-c2ccc(C)cc2)o1 | inactive
102 | COc1ccc(S(=O)(=O)N2CCN(c3ncnc4c(-c5ccccc5)nsc34)CC2)cc1 | inactive
103 | O=C(Nc1ccc(NC(=O)c2ccco2)nc1)c1cccnc1 | inactive
104 | CCCc1cc2c(n1CCc1ccc(Cl)cc1)C(C)C1CN(C(=O)c3ccccc3)C(C)(C(=O)OC)C21 (configuration not stated) | inactive
105 | CC(C)C(=O)N(Cc1cc2ccccc2[nH]c1=O)C(C)C | inactive
106 | Cc1ccc(-c2cc(NC(=O)CCl)n(-c3ccccc3)n2)cc1 | inactive
107 | O=C(CNC(=O)c1ccco1)NCC(=O)OC(C(=O)c1ccccc1)c1ccc(Cl)cc1 (configuration not stated) | inactive
108 | Clc1ccc(-c2nnc(NC3=NCCCCC3)o2)cc1 | active
109 | Cc1ccc(Cc2nc(-c3ccccn3)no2)cc1 | inactive
110 | Cc1ccc(CNC(=O)[C@H]2C[C@@H]2[C@H](NP(=O)(c2ccccc2)c2ccccc2)c2ccccc2)o1 | inactive
111 | Cc1ccc2c(c1)c1c3n2CCN(C(=O)CN2CCN(C)CC2)C3CCC1 (configuration not stated) | inactive
112 | Cc1c(C(=O)OC2CCCCC2)[nH]c2c1C(=O)CC(C)(C)C2 | inactive
113 | O=C(COc1cccc(C(F)(F)F)c1)NCCCN1CCCC1=O | inactive
114 | Cc1ccc(S(=O)(=O)N(CC(=O)N2CCC(C(N)=O)CC2)Cc2ccc(F)cc2)cc1 | inactive
115 | COc1ccccc1C(=O)Nc1ccc2c(c1)nc1n2CCSC1 | inactive
116 | Cc1ccc(OCC(=O)Nc2ccc(N3CCOCC3)cc2)cc1 | inactive
117 | CCCOc1ccc2ccccc2c1/C=N/n1c(C)nnc1-n1nc(C)cc1C | active
118 | O=C(O)C1=C(C(=O)N2CCN(C(=O)c3ccco3)CC2)CCCC1 | inactive
119 | C=CCn1c(/N=C/c2ccc(N(C)C)cc2)nc2ccccc21 | inactive
120 | CCOc1ccc(-c2nc(-c3ccccc3)no2)cc1OCC | inactive
121 | Cc1cc(NC(=O)CSc2nc3c(c(=O)n2CCc2ccccc2)SC(C)C3)no1 (configuration not stated) | inactive
122 | Cc1ccc(-c2nn3c(C)nnc3s2)cc1NC(=O)C(C)C | inactive
